Screening results from PubChem.
AHR act: human AHR activation. activation, % at 5 µM. P35869. AID 2796. actives 2.5% (n = 320,000). AHR-responsive luciferase reporter cells, luminescence; in the data active means activation above about 47%
AI-2 QS mod: modulates the Vibrio harveyi AI-2 quorum sensing system; Vibrio harveyi JMH597 AI-2 luminescence/OD600 ratio, 9 h; hits give low values; strain lacks LuxN and CqsS sensors; 0 = neutral-control median; activity change, % at 7.5 µM; actives 0.4% (n = 300,000); AID 2094; in the data active means activity change below about -75%, passing the limit was not always enough;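 further: luminescence divided by OD600 gain over 9 h not by final OD600 alone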
H9c2 protect: myocardial damage modulation in H9c2 cells; actives 0.63% (n = 360,000); AID 588492; H9c2 cardiomyocytes, H2O2 injury protection, ATPLite, 2 h; protection from H2O2 cell death, % at 20 µM;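 active means compounds giving at least 50% protection of heart cells from peroxide-induced death in the single-dose screen, raw or plate-pattern-corrected value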
Mot1-301 SUMO: inhibitors of SUMOylation pathway: yeast Mot1-301 growth rescue. growth rescue, % at 18.8 µM. S. cerevisiae Mot1-301 growth rescue, ATP luminescence, 38.5C; percent above DMSO median, 100 means doubled. actives 1% (n = 320,000);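 active means every valid replicate shows activation above 250% relative to neutral control wells; inactive means the rest, any valid replicate at or below 250%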
NTR1 agonist: NTR1 (human) agonism; activation, % at 20 µM; actives 0.17% (n = 330,000); NTR1-U2OS beta-arrestin-GFP spot imaging, agonist mode; AID 493036;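 active means activation at or above 40% of the spot to cytoplasm intensity ratio, with at least 20 cells analyzed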
Target sequence (P30989 whole entry, looked up): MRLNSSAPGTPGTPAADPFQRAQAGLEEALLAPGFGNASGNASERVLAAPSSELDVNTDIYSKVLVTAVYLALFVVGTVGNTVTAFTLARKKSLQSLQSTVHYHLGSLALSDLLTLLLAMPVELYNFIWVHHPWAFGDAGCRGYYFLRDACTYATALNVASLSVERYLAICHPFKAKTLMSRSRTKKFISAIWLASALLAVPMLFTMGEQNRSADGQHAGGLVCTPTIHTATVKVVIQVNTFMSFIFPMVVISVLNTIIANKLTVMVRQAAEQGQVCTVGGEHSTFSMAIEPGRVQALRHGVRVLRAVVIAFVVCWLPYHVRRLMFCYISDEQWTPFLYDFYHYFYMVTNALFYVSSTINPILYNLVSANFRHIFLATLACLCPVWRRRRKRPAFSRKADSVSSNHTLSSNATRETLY
GRIN3A LBD mod: modulates the human NR3A ligand-binding domain. NR3A LBD differential scanning fluorimetry, Tm shift; 0% = protein alone, 100% = glycine-bound protein. Tm shift relative to glycine control, % at 25 µM. actives 2.5% (n = 340,000). AID 1259313;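 active means melting temperature shift of at least 10% of the positive control shift, at one fixed dose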
AHR act confirm: confirmation of human aryl hydrocarbon receptor activators | AID 2845 | actives 87% (n = 2,300) | human cells, AHR-responsive luciferase reporter, luminescence | activation, % at 9 µM | shares compounds with AHR act; in the data active means activation above about 49%;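 further: HepG2 hepatoma cells carrying a DRE-driven firefly luciferase reporter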
PXR act counter: counter-screen for AHR activators: human PXR activators | shares compounds with AHR act | activation, % at 11.6 µM | actives 88% (n = 2,300) | cell-based PXR reporter, luciferase luminescence; in the data active means activation above about 11%;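 further: human hepatoma DPX-2 cells expressing full-length human PXR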
Numbers stand for hits; i = inactive; ? = inconclusive; nt = no result given. Most compounds without a hit are left out; they make up all but 6.2% or so of the library.

SMILES	AHR act	AI-2 QS mod	H9c2 protect	Mot1-301 SUMO	NTR1 agonist	GRIN3A LBD mod	AHR act confirm	PXR act counter
CCOC(=O)Cc1c(C)nc2c(-c3cccc(Br)c3)cnn2c1C	100	i	i	i	i	i	116	21
NC(=O)c1ccccc1N/C=C/C(=O)c1ccc(Cl)cc1	i	i	i	i	i	i	nt	nt
CCc1nc(Nc2ccccc2F)c2oc3ccccc3c2n1	94	i	i	i	i	i	95	42
CCC(=O)Nc1nc(-c2ccccc2)ns1	102	i	i	i	i	i	84	32
CN(C(=O)c1cccc(NC(=O)Cc2ccc(NC(=O)C3CCN(S(=O)(=O)c4cccc([N+](=O)[O-])c4)CC3)cc2)c1)C1CCCC1	nt	nt	i	nt	nt	i	nt	nt
O=C(CC(=O)Nc1ccccc1F)Nc1ccccc1F	i	i	i	i	i	i	nt	nt
CCc1noc(C)c1C(=O)NNC(=O)c1ccc(N(CC)CC)cc1	i	nt	i	i	i	i	nt	nt
Brc1cccc(-c2nnc(SCc3nc4ccccc4[nH]3)o2)c1	92	i	i	i	i	i	i	29
Cc1cccc(NC(=S)NN(Cc2ccccc2)c2ccccc2)c1C	116	i	i	i	i	i	108	214
CN(c1ccccc1)S(=O)(=O)c1ccc(Cl)c(C(=O)OCC(=O)c2c(N)n(C)c(=O)n(C)c2=O)c1	nt	nt	i	nt	nt	i	nt	nt
COc1ccc(C(=O)N2CCC(n3nccc3NC(=O)C3CC3)CC2)cc1F	i	i	i	i	i	i	nt	nt
N/C(=N\OC(=O)CC1CCCCC1)c1ccc(Br)cc1	i	i	i	i	i	i	nt	nt
Cc1ccc2nc3c(cc2c1)c(NC(=O)c1cccnc1)nn3C	106.7	i	i	i	i	i	118.0	24.9
COc1ccccc1C(=O)Nc1ccc2c(c1)nc1n2CCN(C2CCCCC2)C1	i	i	i	i	i	i	nt	nt
Cc1cc(Br)c(OCc2ccc(C(=O)N/N=C3\CC4CC=CC34)cc2)c(Br)c1 (stereo not given)	105	i	i	i	i	12	79	11
O=C(Nc1cccc(N2CCCC2)c1)c1cccs1	88	i	i	i	i	i	92	37
C/C(=N/Nc1nc(-c2ccc(Cl)cc2)cs1)c1cccs1	104	i	i	i	i	i	132	17
Cc1cccc(/N=C/c2sc3ccccc3c2O)n1	i	i	i	i	i	i	nt	nt
Cc1ccnc(SCC(=O)NC2CC2)n1	i	i	i	i	i	i	nt	nt
CC(=O)Nc1c(C(=O)Nc2ccc3c(c2)OCO3)oc2ccccc12	113	i	i	i	i	i	147	35
Clc1cc2nc(-c3cccnc3Cl)[nH]c2cc1Cl	112.7	i	i	i	i	i	108.1	44.8
COc1ccc(-c2nc3ccccc3s2)cc1O	82.3	i	i	i	i	i	76.3	11.0
O=C1c2ccccc2C(O)(c2ccccc2)N1c1ccc([N+](=O)[O-])cc1Cl (stereo not given)	nt	nt	i	nt	nt	i	nt	nt
COC(=O)c1[nH]c2ccccc2c1NC(=O)CN1CCCCCC1	i	i	i	i	i	i	nt	nt
NNc1nc(-c2ccccc2)cs1	80	i	i	i	i	i	82	27
SMILES	AHR act	AI-2 QS mod	H9c2 protect	Mot1-301 SUMO	NTR1 agonist	GRIN3A LBD mod	AHR act confirm	PXR act counter
CC(C)(C)OC(=O)N1CCC(C(=O)Nc2ccc3c(c2)CCC3)CC1	i	nt	i	i	i	i	nt	nt
CCc1nc2ccc(C(=O)N3CCN(S(=O)(=O)CC)CC3)cn2c1N(CC)C(=O)NCCc1ccccc1	nt	nt	i	nt	nt	nt	nt	nt
S=c1nc(COc2ccccc2)[nH]c2ccccc12	124.4	i	i	i	i	i	125.1	13.6
Cc1[nH]n(C(N)=S)c(=O)c1N=Nc1cccc(C(F)(F)F)c1	143	i	i	i	i	i	74	21
O=C(Nc1cc(-c2nc3ncccc3o2)ccc1Cl)c1cccs1	134	i	i	i	i	i	98	47
O=C(N/N=C/c1ccc([N+](=O)[O-])o1)c1cc(-c2ccc(-c3ccccc3)cc2)nc2ccccc12	128	i	i	i	i	i	i	25
CC1Nc2ccc(C(=O)NC3CCCCC3)cc2NC1=O (stereo not given)	i	nt	i	i	i	i	nt	nt
O=C1CC(SCc2nc3ccccc3[nH]2)C(=O)N1c1ccc(Cl)cc1 (stereo not given)	i	i	i	i	i	i	nt	nt
CC(C)(C)[C@H]1COC(=O)[C@@H](Cc2ccc(F)cc2)CC/C=C/C[C@@H](CC(=O)N[C@H](CO)Cc2ccccc2)C(=O)N1	i	nt	i	i	i	i	nt	nt
Cc1ccc(C)c(NC(=S)c2ccccn2)c1	118	i	i	i	i	i	106	26
Cn1nccc1C(=O)Oc1ccc(/C=N/NC(=O)c2ccccc2O)cc1	92.6	i	i	i	i	i	i	i
N#Cc1c(-c2ccccc2)cc2nc3ccccc3n2c1N	85.1	i	i	i	i	i	88.4	31.1
CN1CCN(CCCNC(=O)c2ccc(CS(=O)(=O)c3ccc(Br)cc3)o2)CC1	81	i	i	i	i	i	i	12
O=C(O)C1Cc2c([nH]c3ccccc23)C(c2ccc3c(c2)OCO3)N1 (stereo not given)	90	i	i	i	i	i	73	12
O=C(OCC(=O)N1CCC(c2ccccc2)=N1)c1ccc([N+](=O)[O-])s1	i	?	i	i	i	i	nt	nt
COc1ccccc1-c1nnc(NC(C)=O)s1	82	i	i	i	i	i	59	nt
Clc1nc(-c2ccccn2)nc2scc(-c3ccccc3)c12	80	i	i	i	i	24	59	25
Cc1cc(N/C=C/C(=O)c2ccccc2)ccc1Br	94.4	i	i	i	i	i	107.7	10.9
Cc1ccnc(Nc2nc(-c3ccccc3)cs2)c1	163	i	i	i	i	i	89	48
CCN1C[C@@H]2[C@@H]3C(=O)N(C)C(=O)[C@@H]3[C@](C)(C1=O)N2C(=O)c1ccc(C(F)(F)F)cc1	nt	nt	i	nt	nt	i	nt	nt
O=C(NNC(=O)c1ccccc1-n1cccc1)c1ccccc1	81	i	i	i	i	i	93	12
CCc1cccc(NC(=O)C2CCCN(c3cnccn3)C2)c1 (stereo not given)	90.8	i	i	nt	i	i	57.6	41.5
COc1ccc(CCN2Cc3c(N)cccc3C2=O)cc1OC	83	i	i	i	i	i	i	12
Fc1ccc(/C=N/NC(=S)Nc2ccc(Cl)cc2Cl)cc1	84	i	i	i	i	i	107	i
CCOc1ccc(N(CC(=O)NCc2ccc(F)cc2)C(=O)CCC(=O)Nc2nccs2)cc1	i	i	i	i	i	i	nt	nt
Cc1cccc(C)c1OCc1nc2ccccc2c(=O)n1/N=C/c1c[nH]c2ccccc12	102.1	i	i	i	i	30.7	i	112.1
Cn1ncc(C(=O)Nc2ccc(OC(F)(F)F)cc2)c1-n1cccc1	80.4	i	i	i	i	i	99.6	30.4
Cc1[nH]n(C(N)=S)c(=O)c1N=Nc1ccc(Br)cc1	108	i	i	i	i	i	135	40
CCOC(=O)C(Cc1cc(N)c(Oc2ccc(OC)cc2)c(N)c1)NC(C)=O (stereo not given)	nt	nt	i	nt	nt	i	nt	nt
